# Measured values taken from PubChem BioAssay (EPA / NIEHS).
# Inconclusive results are not listed. Calls of active or inactive are those of the source. The calls were made as follows, unless noted: active = hit-call score of the fitted dose curve at least 0.9, where 1 is the maximum; inactive = score below 0.9.
# Assays:
# [1] = target: Myc proto-oncogene protein (Homo sapiens) (UniProt P01106); assay: ATG_Myc_CIS: Attagene CIS-FACTORIAL HepG2 Assay for human Myelocytomatosis (Myc) Proto-Oncogene Transcription Factor (AID 2282990); conditions: HepG2, Attagene cis-reporter transcription factor activity; actives raise or lower the signal
# How it was run: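 DMSO-normalised, bidirectionally fitted reporter mRNA signal. HepG2 cells transfected with cis reporter constructs, treated 24 h; transcripts detected by RT-PCR, 6-FAM primer extension and CE.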
# [2] = ATG_NRF2_ARE_CIS: Attagene CIS-FACTORIAL HepG2 Assay for human Nuclear Factor Erythroid 2 Related Factor 2 (NFR2) response to Antioxidant Response Elements (ARE) (AID 2282992); conditions: HepG2 Attagene ARE/NRF2 reporter, transcription factor activity; actives raise or lower the signal
# How it was run: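 Endogenous transcription factor activity read out as reporter transcript levels (RT-PCR plus capillary electrophoresis, fluorescence) in transiently transfected HepG2 cells. Measured at 24 h after dosing; gain or loss of signal fitted versus DMSO.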
# [3] = ATG_Oct_MLP_CIS: Attagene CIS-FACTORIAL HepG2 Assay for human Octamer-Binding Transcription Factor (Oct) (AID 2282993); conditions: HepG2 Attagene cis-factorial Oct reporter, mRNA; actives raise or lower the signal
# How it was run: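 Readout is reporter transcript level from RT-PCR with fluorescent primer extension and capillary electrophoresis, fitted in both directions against DMSO. Transfected HepG2 reporter units report endogenous factor activity after 24 h dosing.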
# [4] = target: Cellular tumor antigen p53 (Homo sapiens) (UniProt P04637); assay: ATG_p53_CIS: Attagene CIS-FACTORIAL HepG2 Assay for human p53 Transcription Factor (AID 2282994); conditions: HepG2 p53 cis-element reporter, Attagene mRNA; actives raise or lower the signal
# Chain of Cellular tumor antigen p53 (Homo sapiens) (P04637 whole entry, looked up): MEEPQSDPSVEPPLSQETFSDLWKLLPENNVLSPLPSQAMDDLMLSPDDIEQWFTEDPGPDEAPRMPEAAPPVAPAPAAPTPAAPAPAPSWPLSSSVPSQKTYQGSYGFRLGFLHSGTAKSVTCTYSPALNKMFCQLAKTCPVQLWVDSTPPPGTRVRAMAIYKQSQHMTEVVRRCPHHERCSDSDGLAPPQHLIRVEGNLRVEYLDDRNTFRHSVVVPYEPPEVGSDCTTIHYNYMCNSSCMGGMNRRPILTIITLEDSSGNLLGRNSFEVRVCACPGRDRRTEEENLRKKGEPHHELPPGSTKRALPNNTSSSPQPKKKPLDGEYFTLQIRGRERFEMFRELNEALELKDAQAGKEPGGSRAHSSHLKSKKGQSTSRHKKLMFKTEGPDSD
# How it was run: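 Endogenous p53 activity read in transiently transfected HepG2 from a cis-element-driven reporter transcript after 24 h exposure. RNA reverse-transcribed, PCR-amplified, fluorescently labelled and sized by capillary electrophoresis; gain or loss fitted against DMSO baseline.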
# [5] = target: human Peroxisome Proliferator-activated Receptor alpha (PPARa), PPARA (gene 5465) (UniProt Q07869); assay: ATG_PPARa_TRANS: Attagene TRANS-FACTORIAL HepG2 Assay for human Peroxisome Proliferator-activated Receptor alpha (PPARa) (AID 2283001; active = hit-call score of the fitted dose curve at least 0.9, where 1 is the maximum;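 as to AC50: potency for gain of reporter signal over DMSO so agonist or activator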)
# Chain of human Peroxisome Proliferator-activated Receptor alpha (PPARa), PPARA (gene 5465) (Q07869 whole entry, looked up, the tested form may be a part): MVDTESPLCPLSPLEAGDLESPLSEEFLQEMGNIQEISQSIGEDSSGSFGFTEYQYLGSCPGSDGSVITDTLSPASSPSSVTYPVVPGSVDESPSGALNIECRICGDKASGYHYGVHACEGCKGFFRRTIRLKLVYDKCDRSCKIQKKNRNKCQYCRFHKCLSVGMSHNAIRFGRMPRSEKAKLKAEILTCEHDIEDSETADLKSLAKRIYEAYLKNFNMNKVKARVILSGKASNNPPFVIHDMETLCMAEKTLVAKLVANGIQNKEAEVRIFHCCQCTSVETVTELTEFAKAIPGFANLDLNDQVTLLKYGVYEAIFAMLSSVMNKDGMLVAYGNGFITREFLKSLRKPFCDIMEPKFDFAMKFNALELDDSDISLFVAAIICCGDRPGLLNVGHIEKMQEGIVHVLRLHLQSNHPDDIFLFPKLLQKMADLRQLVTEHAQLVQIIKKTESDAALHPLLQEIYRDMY
# How it was run: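 Exposure: 24 h, transiently transfected HepG2 cells. Endpoint: GAL4-UAS reporter mRNA, RT-PCR with capillary electrophoresis fluorescence. Baseline: DMSO; increases fitted.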
# [6] = target: human Retinoic Acid Receptor beta (RARb), RARB (gene 5915) (UniProt P10826); assay: ATG_RARb_TRANS: Attagene TRANS-FACTORIAL HepG2 Assay for human Retinoic Acid Receptor beta (AID 2283004; active = hit-call score of the fitted dose curve at least 0.9, where 1 is the maximum)
# Chain of human Retinoic Acid Receptor beta (RARb), RARB (gene 5915) (P10826 whole entry, looked up, the tested form may be a part): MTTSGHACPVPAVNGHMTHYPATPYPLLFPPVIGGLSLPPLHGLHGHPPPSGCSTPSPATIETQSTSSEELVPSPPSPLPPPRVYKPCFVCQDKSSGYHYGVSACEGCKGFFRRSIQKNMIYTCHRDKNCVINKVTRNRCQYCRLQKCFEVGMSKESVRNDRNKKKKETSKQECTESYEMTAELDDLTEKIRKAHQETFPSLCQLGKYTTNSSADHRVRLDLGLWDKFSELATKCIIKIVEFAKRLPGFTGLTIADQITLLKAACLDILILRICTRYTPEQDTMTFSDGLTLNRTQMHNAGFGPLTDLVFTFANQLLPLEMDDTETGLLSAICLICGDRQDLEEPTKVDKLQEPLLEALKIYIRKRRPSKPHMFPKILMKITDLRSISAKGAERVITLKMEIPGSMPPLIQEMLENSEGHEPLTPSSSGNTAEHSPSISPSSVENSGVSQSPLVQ
# How it was run: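 HepG2 cells transiently transfected with multiplexed GAL4-UAS reporter units expressing chimeric NR–Gal4 fusions; 24 h compound exposure. Reporter mRNA quantified by RT-PCR, 6-FAM labelling, HpaI digestion and capillary electrophoresis; gain-of-signal fitted against DMSO baseline.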
# [7] = target: Peroxisome proliferator-activated receptor gamma (Homo sapiens) (UniProt P37231); assay: ATG_PPARg_TRANS: Attagene TRANS-FACTORIAL HepG2 Assay for human Peroxisome Proliferator-activated Receptor-gamma (PPARg) (AID 2283007; active = hit-call score of the fitted dose curve at least 0.9, where 1 is the maximum)
# Chain of Peroxisome proliferator-activated receptor gamma (Homo sapiens) (P37231 whole entry, looked up): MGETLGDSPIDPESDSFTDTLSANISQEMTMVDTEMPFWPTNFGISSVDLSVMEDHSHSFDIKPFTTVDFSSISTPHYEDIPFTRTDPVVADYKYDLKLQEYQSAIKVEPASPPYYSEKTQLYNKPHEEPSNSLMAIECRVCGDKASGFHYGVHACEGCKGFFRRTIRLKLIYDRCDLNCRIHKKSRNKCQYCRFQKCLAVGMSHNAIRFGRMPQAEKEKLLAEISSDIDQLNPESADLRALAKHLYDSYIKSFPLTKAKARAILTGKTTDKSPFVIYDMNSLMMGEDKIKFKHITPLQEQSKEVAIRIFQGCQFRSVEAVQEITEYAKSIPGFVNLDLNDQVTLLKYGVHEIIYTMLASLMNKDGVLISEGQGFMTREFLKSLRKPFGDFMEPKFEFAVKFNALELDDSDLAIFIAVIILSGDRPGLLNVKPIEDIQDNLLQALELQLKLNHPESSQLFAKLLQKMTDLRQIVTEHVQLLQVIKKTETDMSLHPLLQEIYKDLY
# How it was run: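 Twenty-four hours after chemical dosing of transiently transfected HepG2 cells, isolated RNA was converted to cDNA, reporter sequences amplified and 6-FAM-labelled, then HpaI-digested and analysed by capillary electrophoresis. Signal increase against DMSO was fitted.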
# [8] = target: Nuclear receptor subfamily 1 group I member 2 (Homo sapiens) (UniProt O75469); assay: ATG_PXR_TRANS: Attagene TRANS-FACTORIAL HepG2 Assay for human Pregnane X Receptor (PXR) (AID 2283008; active = hit-call score of the fitted dose curve at least 0.9, where 1 is the maximum)
# Chain of Nuclear receptor subfamily 1 group I member 2 (Homo sapiens) (O75469 whole entry, looked up, the tested form may be a part): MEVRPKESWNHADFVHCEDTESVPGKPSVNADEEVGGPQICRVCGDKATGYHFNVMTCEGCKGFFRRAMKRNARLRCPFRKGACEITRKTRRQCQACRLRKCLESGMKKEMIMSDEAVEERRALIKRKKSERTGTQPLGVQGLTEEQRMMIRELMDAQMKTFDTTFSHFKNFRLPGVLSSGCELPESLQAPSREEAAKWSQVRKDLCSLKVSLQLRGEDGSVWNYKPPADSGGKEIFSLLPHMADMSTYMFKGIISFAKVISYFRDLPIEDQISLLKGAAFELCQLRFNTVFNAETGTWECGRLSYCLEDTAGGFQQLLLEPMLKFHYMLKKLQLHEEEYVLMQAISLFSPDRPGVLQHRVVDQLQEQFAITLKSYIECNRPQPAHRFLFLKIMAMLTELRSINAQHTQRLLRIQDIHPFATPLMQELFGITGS
# How it was run: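 Transactivation by exogenous PXR–GAL4 fusion measured as reporter transcript induction after 24 h compound treatment of transfected human HepG2 cells. Read-out via RT-PCR and capillary electrophoresis of labelled fragments, fitted upward relative to DMSO.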
# [9] = target: human RAR-related Orphan Receptor beta (RORb), RORB (gene 6096) (UniProt Q92753); assay: ATG_RORb_TRANS: Attagene TRANS-FACTORIAL HepG2 Assay for human RAR-related Orphan Receptor beta (RORb) (AID 2283010; active = hit-call score of the fitted dose curve at least 0.9, where 1 is the maximum)
# Chain of human RAR-related Orphan Receptor beta (RORb), RORB (gene 6096) (Q92753 whole entry, looked up, the tested form may be a part): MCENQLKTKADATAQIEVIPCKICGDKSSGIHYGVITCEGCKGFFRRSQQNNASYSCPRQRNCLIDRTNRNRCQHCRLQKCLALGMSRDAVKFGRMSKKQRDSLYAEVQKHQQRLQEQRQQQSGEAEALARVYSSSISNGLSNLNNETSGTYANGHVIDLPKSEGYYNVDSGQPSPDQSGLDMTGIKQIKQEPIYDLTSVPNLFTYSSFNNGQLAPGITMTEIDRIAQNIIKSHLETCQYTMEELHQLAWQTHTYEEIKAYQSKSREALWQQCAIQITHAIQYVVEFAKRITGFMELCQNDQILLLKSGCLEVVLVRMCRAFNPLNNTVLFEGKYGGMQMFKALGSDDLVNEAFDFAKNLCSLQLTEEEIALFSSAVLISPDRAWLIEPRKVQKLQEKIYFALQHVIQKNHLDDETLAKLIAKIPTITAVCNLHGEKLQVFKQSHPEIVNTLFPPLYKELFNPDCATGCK
# How it was run: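 HepG2, transient MRTU transfection (GAL4-UAS reporters, exogenous NR-Gal4 chimeras); 24 h compound exposure; total RNA → RT-PCR → 6-FAM primer extension → HpaI digest → CE fluorescence. Positive direction vs DMSO baseline.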
# [10] = target: human Retinoic Acid Receptor gamma (RARg), RARG (gene 5916) (UniProt P13631); assay: ATG_RARg_TRANS: Attagene TRANS-FACTORIAL HepG2 Assay for human Retinoic Acid Receptor gamma (RARg) (AID 2283009; active = hit-call score of the fitted dose curve at least 0.9, where 1 is the maximum)
# Chain of human Retinoic Acid Receptor gamma (RARg), RARG (gene 5916) (P13631 whole entry, looked up, the tested form may be a part): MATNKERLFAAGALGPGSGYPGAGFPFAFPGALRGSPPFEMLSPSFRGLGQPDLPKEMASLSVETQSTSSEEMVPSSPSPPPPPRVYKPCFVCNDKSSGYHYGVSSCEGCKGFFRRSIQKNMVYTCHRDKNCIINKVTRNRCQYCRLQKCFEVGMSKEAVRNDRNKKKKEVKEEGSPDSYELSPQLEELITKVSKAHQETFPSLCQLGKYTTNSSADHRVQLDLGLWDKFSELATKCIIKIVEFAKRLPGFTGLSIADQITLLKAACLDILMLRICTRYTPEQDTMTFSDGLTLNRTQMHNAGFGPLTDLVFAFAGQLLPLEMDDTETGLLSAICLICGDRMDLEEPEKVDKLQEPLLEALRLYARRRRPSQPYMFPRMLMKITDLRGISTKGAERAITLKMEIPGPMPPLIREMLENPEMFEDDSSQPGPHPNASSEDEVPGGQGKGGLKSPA
# How it was run: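 Readout: reporter transcript levels via RT-PCR, 6-FAM primer-extension labelling, HpaI digestion and capillary electrophoresis. Cells: HepG2 carrying transfected RARg-GAL4 chimera plus UAS reporter set. Dosing 24 h; DMSO negative control.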
# [11] = target: human Peroxisome Proliferator-activated Receptor delta (PPARd), PPARD (gene 5467) (UniProt Q03181); assay: ATG_PPARd_TRANS: Attagene TRANS-FACTORIAL HepG2 Assay for human Peroxisome Proliferator-activated Receptor delta (PPARd) (AID 2283002; active = hit-call score of the fitted dose curve at least 0.9, where 1 is the maximum)
# Chain of human Peroxisome Proliferator-activated Receptor delta (PPARd), PPARD (gene 5467) (Q03181 whole entry, looked up, the tested form may be a part): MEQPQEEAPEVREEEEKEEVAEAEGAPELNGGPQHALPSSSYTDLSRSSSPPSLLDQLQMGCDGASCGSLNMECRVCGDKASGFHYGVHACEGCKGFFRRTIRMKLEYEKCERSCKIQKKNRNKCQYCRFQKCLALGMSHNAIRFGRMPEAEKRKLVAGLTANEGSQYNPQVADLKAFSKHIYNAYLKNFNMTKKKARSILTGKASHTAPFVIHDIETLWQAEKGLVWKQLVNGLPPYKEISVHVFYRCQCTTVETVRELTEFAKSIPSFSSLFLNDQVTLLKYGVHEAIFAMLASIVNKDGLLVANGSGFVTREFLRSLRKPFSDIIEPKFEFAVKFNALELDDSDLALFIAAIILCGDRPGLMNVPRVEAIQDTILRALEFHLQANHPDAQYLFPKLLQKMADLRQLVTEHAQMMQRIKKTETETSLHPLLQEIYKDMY
# How it was run: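 Measured quantity: GAL4-UAS reporter transcript induction in HepG2 after 24 h chemical dosing, with NR-Gal4 chimeras supplied by transient transfection. Detection by RT-PCR and capillary electrophoresis; upward fit against DMSO.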
# [12] = target: Retinoic acid receptor alpha (Homo sapiens) (UniProt P10276); assay: ATG_RARa_TRANS: Attagene TRANS-FACTORIAL HepG2 Assay for human Retinoic Acid Receptor alpha (RARa) (AID 2283005; active = hit-call score of the fitted dose curve at least 0.9, where 1 is the maximum)
# Chain of Retinoic acid receptor alpha (Homo sapiens) (P10276 whole entry, looked up, the tested form may be a part): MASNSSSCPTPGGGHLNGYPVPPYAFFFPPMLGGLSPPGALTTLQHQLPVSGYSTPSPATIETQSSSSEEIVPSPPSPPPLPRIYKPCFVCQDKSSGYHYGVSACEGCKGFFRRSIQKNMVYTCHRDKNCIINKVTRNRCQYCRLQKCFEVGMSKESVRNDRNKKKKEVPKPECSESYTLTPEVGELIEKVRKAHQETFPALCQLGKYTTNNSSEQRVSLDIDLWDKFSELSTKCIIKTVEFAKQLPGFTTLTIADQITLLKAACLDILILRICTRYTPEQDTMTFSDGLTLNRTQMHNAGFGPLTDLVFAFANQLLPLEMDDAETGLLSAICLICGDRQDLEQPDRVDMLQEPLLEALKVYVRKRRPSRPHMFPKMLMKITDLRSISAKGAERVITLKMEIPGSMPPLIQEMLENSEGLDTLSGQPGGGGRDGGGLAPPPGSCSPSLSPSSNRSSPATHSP
# How it was run: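 HepG2 cells transiently transfected with multiple reporter units expressing chimeric RARα-GAL4 fusion, with GAL4-UAS-driven reporters. After 24 h compound exposure, reporter mRNA induction quantified by RT-PCR and capillary electrophoresis with fluorescent labeling; gain-of-signal fitted relative to DMSO control.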
# [13] = target: human RAR-related Orphan Receptor gamma (RORg), RORC (gene 6097) (UniProt P51449); assay: ATG_RORg_TRANS: Attagene TRANS-FACTORIAL HepG2 Assay for human RAR-related Orphan Receptor gamma (RORg) (AID 2283011; active = hit-call score of the fitted dose curve at least 0.9, where 1 is the maximum)
# Chain of human RAR-related Orphan Receptor gamma (RORg), RORC (gene 6097) (P51449 whole entry, looked up, the tested form may be a part): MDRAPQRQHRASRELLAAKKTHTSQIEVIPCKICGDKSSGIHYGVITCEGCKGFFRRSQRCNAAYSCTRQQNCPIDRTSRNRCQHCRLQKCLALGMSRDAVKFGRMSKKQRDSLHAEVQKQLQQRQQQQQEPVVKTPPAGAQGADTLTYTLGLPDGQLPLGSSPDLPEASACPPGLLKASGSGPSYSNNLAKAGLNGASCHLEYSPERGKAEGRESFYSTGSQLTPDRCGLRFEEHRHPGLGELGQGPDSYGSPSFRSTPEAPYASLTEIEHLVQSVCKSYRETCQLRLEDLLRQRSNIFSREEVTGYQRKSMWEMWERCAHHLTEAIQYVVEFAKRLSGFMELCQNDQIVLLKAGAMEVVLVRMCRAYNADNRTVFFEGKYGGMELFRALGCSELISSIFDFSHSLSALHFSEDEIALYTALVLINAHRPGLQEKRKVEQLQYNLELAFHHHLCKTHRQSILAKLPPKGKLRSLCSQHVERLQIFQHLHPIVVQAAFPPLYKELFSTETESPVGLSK
# How it was run: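 Readout: reporter transcript induction (RT-PCR, fluorescent primer extension, capillary electrophoresis) after 24 h compound exposure of transiently transfected HepG2 cells carrying a RORg-Gal4 chimera and GAL4-UAS reporters; DMSO served as baseline, with increasing signal fitted.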
# [14] = BSK_3C_TissueFactor: BioMAP Diversity Plus: 3C Assay for Tissue Factor Biomarker Activity (AID 2282997); conditions: BioMAP 3C HUVEC, tissue factor biomarker readout; actives raise or lower the signal
# How it was run: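 Readout: Tissue Factor ELISA. Cells: human primary umbilical vein endothelium. Time: 24 h after dosing. Analysis: bidirectional fit, DMSO baseline.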
# [15] = BSK_3C_uPAR: BioMAP Diversity Plus: 3C Assay for Urokinase-type plasminogen activator receptor (uPAR) Biomarker Activity (AID 2282998); conditions: BioMAP 3C HUVEC, uPAR biomarker ELISA; actives raise or lower the signal
# How it was run: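 Cell-surface uPAR on HUVEC (3C system) read by ELISA at 24 h post-treatment, with DMSO as baseline and fitting in both directions. Parallel cultures stained with SRB to flag overt cytotoxicity.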
# [16] = BSK_3C_VCAM1: BioMAP Diversity Plus: 3C Assay for Vascular cell adhesion molecule 1 (VCAM1) Biomarker Activity (AID 2282999); conditions: BioMAP 3C HUVEC, VCAM1 ELISA, cytokine-stimulated; actives raise or lower the signal
# How it was run: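 Vascular primary endothelium (human umbilical vein) was exposed to chemicals and assayed 24 h later. VCAM-1 levels came from ELISA, with DMSO serving as baseline for bidirectional fitting.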
# [17] = BSK_4H_Eotaxin3: BioMAP Diversity Plus: 4H Assay for Eotaxin 3 Biomarker Activity (AID 2283000); conditions: primary human endothelial cells (HUVEC); actives raise or lower the signal;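 as to outcome: CCL26 protein level quantified by ELISA in parallel with SRB cytotoxicity check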
# How it was run: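 HUVEC, 24 h post-dose, ELISA for Eotaxin-3/CCL26. Gain or loss of signal fitted bidirectionally vs DMSO baseline.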
# [18] = read-out: Intercellular Adhesion Molecule 1 (ICAM1), ICAM1 (gene 3383); assay: BSK_3C_ICAM1: BioMAP Diversity Plus: 3C Assay for Intercellular Adhesion Molecule 1 (ICAM1) Biomarker Activity (AID 2283003); conditions: primary human endothelial cells (HUVEC); actives raise or lower the signal
# How it was run: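 ELISA read-out of ICAM-1; HUVEC (primary human), 3C system, 24 h post-dosing; bidirectional fit vs DMSO baseline.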
# [19] = BSK_3C_Proliferation: Cell Proliferation Assessment in the BioMAP Diversity Plus: 3C Assay (AID 2283006); conditions: primary human endothelial cells (HUVEC)
# How it was run: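 HUVEC, sub-confluent; 48 h chemical exposure; 10% TCA fix, 0.1% SRB stain, A560 total protein. Gain or loss of signal fitted both directions vs DMSO control.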
smiles,measurement,setting,value
O=C(Cl)OCCOCCOC(=O)Cl,outcome,[1],inactive
same,outcome,[2],inactive
same,outcome,[3],inactive
same,outcome,[4],inactive
same,outcome,[5],inactive
same,outcome,[6],inactive
same,outcome,[7],inactive
same,outcome,[8],inactive
same,outcome,[9],inactive
O=C1C[C@@H]2OCC=C3CN4CC[C@]56c7ccccc7N1[C@H]5[C@H]2[C@H]3C[C@H]46,outcome,[1],inactive
same,outcome,[2],inactive
same,outcome,[3],inactive
same,outcome,[4],inactive
same,outcome,[7],inactive
same,outcome,[8],inactive
same,outcome,[10],inactive
COC(F)(C(F)(F)C(F)(F)F)C(F)(C(F)(F)F)C(F)(F)F (configuration not stated),outcome,[1],inactive
same,outcome,[2],inactive
same,outcome,[3],inactive
same,outcome,[4],inactive
same,outcome,[11],inactive
same,outcome,[6],inactive
same,outcome,[12],inactive
same,outcome,[7],inactive
same,outcome,[8],inactive
same,outcome,[13],inactive
Nc1nc(=S)[nH][nH]1,outcome,[1],inactive
same,outcome,[2],inactive
same,outcome,[3],inactive
same,outcome,[4],inactive
same,outcome,[7],inactive
same,outcome,[8],inactive
same,outcome,[13],inactive
C#CCO,outcome,[1],inactive
same,outcome,[2],inactive
same,outcome,[3],inactive
same,outcome,[4],inactive
same,outcome,[5],inactive
same,outcome,[11],inactive
same,outcome,[7],inactive
same,outcome,[10],inactive
same,outcome,[9],inactive
same,outcome,[13],inactive
O=C(O)CC(O)(CC(=O)O)C(=O)O,outcome,[1],inactive
same,outcome,[2],inactive
same,outcome,[3],inactive
same,outcome,[4],inactive
same,outcome,[5],inactive
same,outcome,[11],inactive
same,outcome,[7],inactive
same,outcome,[8],inactive
same,outcome,[13],inactive
c1ccc2c(c1)Oc1ccccc1O2,outcome,[1],inactive
same,AC50,[2],35.4 µM (active)
same,outcome,[3],inactive
same,outcome,[4],inactive
same,outcome,[5],inactive
same,outcome,[6],inactive
same,outcome,[8],inactive
same,outcome,[9],inactive
same,outcome,[13],inactive
Oc1cc(Cl)c(Cl)cc1Cl,AC50,[1],152 µM (active)
same,outcome,[2],inactive
same,AC50,[3],66.2 µM (active)
same,AC50,[14],20 µM (active)
same,AC50,[15],14.7 µM (active)
same,outcome,[16],inactive
same,AC50,[17],27.6 µM (active)
same,outcome,[5],inactive
same,AC50,[7],55.9 µM (active)
same,outcome,[8],inactive
O=c1nc(O)n(Cl)c(=O)n1Cl,outcome,[1],inactive
same,outcome,[2],inactive
same,outcome,[3],inactive
same,outcome,[7],inactive
same,outcome,[8],inactive
same,outcome,[9],inactive
same,outcome,[13],inactive
Oc1c(Cl)cc(Cl)cc1Cl,outcome,[1],inactive
same,outcome,[3],inactive
same,outcome,[4],inactive
same,outcome,[14],inactive
same,outcome,[15],inactive
same,outcome,[16],inactive
same,outcome,[17],inactive
same,AC50,[5],15.9 µM (active)
same,outcome,[11],inactive
same,outcome,[18],inactive
same,outcome,[19],inactive
same,AC50,[7],42.5 µM (active)
same,outcome,[8],inactive
same,outcome,[13],inactive
C=C(C)C(=O)OCCCCOC(=O)C(=C)C,outcome,[1],inactive
same,AC50,[2],48.3 µM (active)
same,outcome,[3],inactive
same,AC50,[7],79.9 µM (active)
same,outcome,[8],inactive
same,outcome,[10],inactive
same,outcome,[9],inactive
CCCCN(CCCC)C(=S)[S-].CCCCN(CCCC)C(=S)[S-].[Ni+2],outcome,[1],inactive
same,outcome,[2],inactive
same,outcome,[3],inactive
same,outcome,[15],inactive
same,outcome,[16],inactive
same,outcome,[17],inactive
same,outcome,[18],inactive
same,outcome,[12],inactive
same,outcome,[19],inactive
same,outcome,[7],inactive
same,AC50,[8],2.73 µM (active)
same,outcome,[13],inactive
